Assay [1] has as its target Alpha-galactosidase A (Homo sapiens) (UniProt P06280). As to the kind of experiment: Counterscreen for Glucocerebrosidase Inhibitors: qHTS Assay for Human alpha-Galactosidase at pH 4.5 (AID 992). Further: 0% is about no effect. An outline of the steps: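 Concentration-response curves (0.7 nM to 77 uM final) were modeled with the Hill equation to give AC50. Reactions: 2 nM enzyme, 80 uM fluorogenic alpha-galactoside, pH 4.5 citric acid buffer, 20 min, room temperature.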
In general terms: The purpose of a counterscreen is to sort out artefacts and off-target activity.

For assay [2], the target named is alpha-glucosidase (Oryza sativa, rice) (UniProt Q653V4). As to the kind of experiment: Counterscreen for Glucocerebrosidase Inhibitors: qHTS Assay for Rice alpha-Glucosidase at pH 5.0 (AID 997).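 Further: 0% = full activity with enzyme and -100% = basal without enzyme.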 An outline of the steps:
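Rice alpha-glucosidase (4 nM final) with 400 uM 4-methylumbelliferyl-alpha-D-glucopyranoside in citrate buffer pH 5.0, 20 min at room temperature, stopped at pH 10; fluorescence 365/440 nm, compounds 0.7 nM–77 uM, AC50 from Hill fits.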

Assay [3] is described as follows: qHTS Assay for Lipid Storage Modulators (AID 1519; calls by dose curve; on activity change, negative = inhibition: on the % scale 0 is the no-effect control and ±100 the full control effect). Particulars: Drosophila S3 cells, BODIPY lipid droplet/cell ratio, laser cytometry, cells loaded with oleic acid; for activity change, negative = inhibition: at 57.5 µM (top of the series). An outline of the steps:
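Cells seeded at 5,000 per well were treated with compounds over a concentration series and loaded with oleic acid (400 uM, as added). Lipid droplet fluorescence (488 nm excitation, 500-530 nm channel) was read by laser-scanning cytometry and normalized to 20 uM Triacsin C.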

Assay [4] in a line: Counterscreen for APE1 Inhibitors: Fluorescent Dye Displacement Validation Assay (AID 1707).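 Further: plate controls were ThO with dsDNA and no compound for no effect and ThO without dsDNA for full effect.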 An outline of the steps: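 Assay buffer: Tris-HCl pH7.5 with 50mM NaCl, 2 mM MgCl2, 0.01% Tween-20. Dye 250 nM, duplex 50 nM final. Readout: decrease in ThO endpoint fluorescence, 480 nm excitation, 540 nm emission.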
The nature of assay [5]: qHTS for differential inhibitors of proliferation of Plasmodium falciparum line 7G8 (AID 1815;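 further: parasite growth measured after three days of incubation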; further: potency means the concentration at half of the fitted maximal effect;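 on activity change, negative = inhibition: plate controls were vehicle wells for no effect and reference inhibitor wells for full effect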). (In qHTS, concentration-response curves come from the screen itself.)
Assay [6] can be described thus: qHTS for differential inhibitors of proliferation of Plasmodium falciparum line GB4 (AID 1816).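 Further: parasite growth measured after 72 h incubation.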 Further: potency means the concentration at half of the fitted maximal effect.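 On activity change, negative = inhibition: 0% = vehicle DMSO and -100% = reference inhibitor.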 Particulars: Potency: Plasmodium falciparum GB4 proliferation inhibition.
Assay [7] in a line: qHTS for differential inhibitors of proliferation of Plasmodium falciparum line 3D7 (AID 1876). Further: potency means the concentration at half of the fitted maximal effect.
Assay [8] is described as follows: qHTS for differential inhibitors of proliferation of Plasmodium falciparum line D10 (AID 1877).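 Further: parasites grown with compound for 72 h before DNA staining.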 Further: potency means the concentration at half of the fitted maximal effect.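 On activity change, negative = inhibition: plate controls were vehicle wells for no effect and reference inhibitor wells for full effect.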
The nature of assay [9]: qHTS for differential inhibitors of proliferation of Plasmodium falciparum line W2 (AID 1883).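 Further: parasites grown with compound for 72 h before lysis and staining.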 Further: potency means the concentration at half of the fitted maximal effect.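 On activity change, negative = inhibition: 0% = vehicle wells and -100% = control inhibitor wells.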 Particulars: Potency: Plasmodium falciparum W2 proliferation inhibition.
Assay [10] is described as follows: qHTS for differential inhibitors of proliferation of Plasmodium falciparum line HB3 (AID 1886).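 Further: parasites grown with compound for 72 h before SYBR Green readout.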 Further: potency means the concentration at half of the fitted maximal effect.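 On activity change, negative = inhibition: plate controls were vehicle for no effect and reference inhibitor for full effect.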 Conditions: Potency: Plasmodium falciparum HB3 proliferation inhibition.
The target in assay [11] is Ferritin light chain (Equus caballus) (UniProt P02791). As to the kind of experiment: qHTS Validation Assay for Identification of Novel General Anesthetics (AID 2323). Further: on the % scale 0 is the no-effect control and ±100 the full control effect. In outline:
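Competitive displacement of the profluorescent anesthetic 1-AMA (50% saturated, PBS) from 10 uM apoferritin, 10 min, room temperature. Activity is normalized 380/535 nm fluorescence; concentration-response fitted with a four-parameter Hill equation.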

In assay [12] the target is ATP-dependent DNA helicase Q1 (Homo sapiens) (UniProt P46063). As to the kind of experiment: qHTS Validation Assay for Inhibitors of RecQ-Like Dna Helicase 1 (RECQ1) (AID 2353).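 Further: plate controls were DMSO vehicle for no effect and enzyme-free control for full effect.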 In outline: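 50 nM RECQ1T1 preincubated 15 min with compound in Tris pH 8.0 buffer with MgCl2, DTT, Tween-20 and 2.5 ug/ml poly(dI-dC); started with 200 nM TAMRA/BHQ-2 forked duplex and 2 mM ATP. Unwinding read as fluorescence (525/598 nm), two reads 2 h apart.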
Chain of ATP-dependent DNA helicase Q1 (Homo sapiens) (P46063 whole entry, looked up): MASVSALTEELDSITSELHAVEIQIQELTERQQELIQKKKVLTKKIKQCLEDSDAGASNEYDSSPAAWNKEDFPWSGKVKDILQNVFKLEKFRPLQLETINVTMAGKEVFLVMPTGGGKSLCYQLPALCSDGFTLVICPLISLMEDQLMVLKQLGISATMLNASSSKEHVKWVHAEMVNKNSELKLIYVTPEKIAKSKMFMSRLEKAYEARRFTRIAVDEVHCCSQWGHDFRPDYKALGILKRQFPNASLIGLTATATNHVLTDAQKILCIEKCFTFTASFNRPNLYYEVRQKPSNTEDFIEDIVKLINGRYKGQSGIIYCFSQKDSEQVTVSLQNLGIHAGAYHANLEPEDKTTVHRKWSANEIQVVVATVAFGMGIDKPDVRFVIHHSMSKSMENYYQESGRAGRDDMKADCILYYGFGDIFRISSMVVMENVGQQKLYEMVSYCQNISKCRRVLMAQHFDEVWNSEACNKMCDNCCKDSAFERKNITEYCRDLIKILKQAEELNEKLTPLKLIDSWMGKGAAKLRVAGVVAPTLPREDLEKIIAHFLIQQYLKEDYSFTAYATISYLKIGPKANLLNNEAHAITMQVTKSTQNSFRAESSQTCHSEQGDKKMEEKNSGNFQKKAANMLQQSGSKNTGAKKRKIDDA

Assay [13] has as its target DNA repair nuclease/redox regulator APEX1 (Homo sapiens) (UniProt P27695). Briefly: qHTS Validation Assay for Inhibitors of the Human Apurinic/apyrimidinic Endonuclease 1 (APE1) (AID 1705;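 further: TAMRA fluorescence gain over two minutes as APE1 cuts a quenched THF abasic duplex; on the % scale 0 is the no-effect control and ±100 the full control effect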). In outline:
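Activity read as rising fluorescence (598 nm emission, 525 nm excitation) from incision of a TAMRA/BHQ-2 duplex carrying a THF abasic site (50 nM). Compound and enzyme sat 15 min at RT before substrate start; signal change between first and third 60-s reads.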

Assay [14] can be described thus: Cell Viability - LYMP2-024 (AID 988).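 Further: plate controls were DMSO only for no effect and 92 µM tetraoctylammonium bromide for full effect; nearly all actives have a fitted effect of over 60% in size.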 An outline of the steps: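 Human lymphoblastoid LYMP2-024 cells (2500/well) rested 5 hr, then treated with compound for 24 hr at 37 C in complete medium. Viability was measured as intracellular ATP by CellTiter-Glo luminescence. AC50 values came from Hill-equation fits.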
Assay [15] is described as follows: Cell Viability - LYMP2-026 (AID 989). Further: on the % scale 0 is the no-effect control and ±100 the full control effect; nearly all actives have a fitted effect of over 50% in size. In outline:
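Human lymphoblastoid LYMP2-026 cells, 2500/well, exposed to compound 24 h at 37 C in complete medium. Viability as intracellular ATP by CellTiter-Glo luminescence; AC50 from Hill fits of qHTS concentration-response.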

The nature of assay [16]: Cell Viability - LYMP1-002 - Assay at 24 hr (AID 993). Further: on the % scale 0 is the no-effect control and ±100 the full control effect. An outline of the steps: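 Human lymphoblastoid LYMP1-002 cells (2500/well) treated 24 h at 37 °C; viability as intracellular ATP by CellTiter-Glo luminescence. Tetraoctylammonium bromide as positive control; AC50 from Hill-equation fits of qHTS concentration-response.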
A short description of assay [17]: Cell Viability - LYMP1-002 - Assay at 40 hr (AID 994).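 Further: 0% = DMSO only and full inhibition = 92 µM tetraoctylammonium bromide; nearly all actives have a fitted effect of over 60% in size.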 An outline of the steps: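 LYMP1-002 human lymphoblastoid cells (2500/well, complete medium) were treated with compounds for 40 hr at 37 C. Intracellular ATP was measured by CellTiter-Glo luminescence, and AC50 values came from Hill-equation fits of concentration-response data; tetraoctylammonium bromide was the positive control.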

Assay [18] can be described thus: qHTS Assay for Identification of Small Molecule Inducers of Hypoxia Response (AID 2120; active means well fitted curve in the direction sought with a large enough effect in the signal ratio, with a control signal flat, not every such curve was filed as active; the % refers to the signal ratio; further: 0% is about no effect). In outline: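 HRE-bla ME-180 cells in Opti-MEM with 0.5% dialyzed FBS, pre-plated 4-5 h, then compound titration for 17 h at 37 degrees Celsius. CCF4 loaded 2.5 h at room temperature; 460/530 nm ratio gave %Activity and AC50 for induction.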
The mark [19] stands for this setting: measured here: cell count channel max response.
[20] abbreviates: measured here: lipid channel max response.

Inconclusive results are not listed. Calls of active or inactive are those of the source. Unless noted, the call rests on the fitted dose curve; in most records, active means well fitted curve in the direction sought with a large enough effect; inconclusive means small, poorly fitted or top-dose-only effect, or another doubt; inactive means no such curve, though single readings can be large; an effect the other way counts as inactive or inconclusive.

Chain of DNA repair nuclease/redox regulator APEX1 (Homo sapiens) (P27695 whole entry, looked up): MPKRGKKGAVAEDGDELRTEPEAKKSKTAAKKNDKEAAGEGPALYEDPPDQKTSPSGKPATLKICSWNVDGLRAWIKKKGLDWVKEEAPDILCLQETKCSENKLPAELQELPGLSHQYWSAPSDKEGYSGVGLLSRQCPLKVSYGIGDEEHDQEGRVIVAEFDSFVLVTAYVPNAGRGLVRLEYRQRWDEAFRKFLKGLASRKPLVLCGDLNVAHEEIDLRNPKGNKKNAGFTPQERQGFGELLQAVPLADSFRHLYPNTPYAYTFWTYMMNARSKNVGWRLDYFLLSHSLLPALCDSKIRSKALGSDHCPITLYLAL
Chain of Ferritin light chain (Equus caballus) (P02791 2-175 limits assumed): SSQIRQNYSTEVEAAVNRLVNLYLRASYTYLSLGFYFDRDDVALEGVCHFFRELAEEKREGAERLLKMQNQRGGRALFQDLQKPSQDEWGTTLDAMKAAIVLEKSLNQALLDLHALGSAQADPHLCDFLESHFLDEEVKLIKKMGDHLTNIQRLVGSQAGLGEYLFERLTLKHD
Chain of Alpha-galactosidase A (Homo sapiens) (P06280 whole entry, looked up): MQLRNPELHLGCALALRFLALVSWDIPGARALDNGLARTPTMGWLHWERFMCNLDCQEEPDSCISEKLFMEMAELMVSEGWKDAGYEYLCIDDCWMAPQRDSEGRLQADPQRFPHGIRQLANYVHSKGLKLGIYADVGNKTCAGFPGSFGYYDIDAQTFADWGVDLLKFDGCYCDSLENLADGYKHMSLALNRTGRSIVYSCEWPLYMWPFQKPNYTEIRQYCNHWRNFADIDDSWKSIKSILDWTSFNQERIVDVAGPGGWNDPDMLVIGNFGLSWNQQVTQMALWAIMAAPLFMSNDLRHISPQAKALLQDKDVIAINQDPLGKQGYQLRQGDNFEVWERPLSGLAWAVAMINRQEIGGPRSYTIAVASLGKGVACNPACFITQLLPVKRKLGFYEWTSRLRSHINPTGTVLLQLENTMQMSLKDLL

Regarding `NC(N)=NCCC[C@H](N)C(=O)O`, the call in assay [1], in [2] and in assay [11] was inactive. In addition, in [3], the activity change, negative = inhibition is -0.95% (inactive). Further, the max response was -7.59% in [3] (setting [19]) and -6.54% in assay [3] (setting [20]). For the same compound, the Potency entry in assay [4], in assay [5], in assay [6], in assay [7], in assay [8] and in assay [9] was “inactive” in each case. Besides, the Potency result in assay [10] and in assay [12] was “inactive” in each case.

As to `CN(C)CCCN1c2ccccc2Sc2ccc(Cl)cc21`, the outcome in assay [1], in assay [2] and in assay [11] was inactive. The Potency entry in assay [13], in assay [4] and in [12] was “inactive” throughout. The Potency in assay [5] was 4.47 µM (active); in assay [6] it was 11.2 µM (active); in assay [7], 4.47 µM (active); in [8] it was 12.6 µM (active); in assay [9], 3.55 µM (active); in assay [10] it was 8.91 µM (active).

On to `C[C@]12C[C@H](O)[C@H]3[C@@H](CCC4=CC(=O)CC[C@@]43C)[C@@H]1CC[C@@H]2C(=O)CO`, for which the compound was classed as inactive in [14], in assay [1], in assay [2] and in assay [18]. For the same compound, the Potency result in assay [15], in assay [16] and in assay [17] was “inactive” in each case.

Consider `Cc1cc(N)c2ccccc2[n+]1CCCCCCCCCC[n+]1c(C)cc(N)c2ccccc21`, for which the compound was classed as inactive in [1], in assay [2] and in assay [11]. Moreover, in [3], the activity change, negative = inhibition is -10.5% (inactive). The max response was -7.09% in assay [3] (setting [19]) and -16.4% in assay [3] (setting [20]). Also, the Potency is 0.251 µM (active) in assay [6], 0.0501 µM (active) in assay [7], 0.112 µM (active) in [8] and 0.126 µM (active) in [10]. In [12], the Potency result was “inactive”.

As for `COc1ccccc1O`, the call in assay [14] and in [18] was inactive. The Potency result in assay [15], in [16] and in assay [17] was “inactive” each time.

For `CC[C@H]1CN2CCc3cc(OC)c(OC)cc3[C@@H]2C[C@@H]1C[C@H]1NCCc2cc(OC)c(OC)cc21`, the Potency entry in [4] and in assay [12] was “inactive” in each case.

As to `Cc1cc2nc3c(=O)[nH]c(=O)nc-3n(C[C@H](O)[C@H](O)[C@H](O)CO)c2cc1C`, the compound was classed as inactive in [14]. For the same compound, the Potency result in assay [15], in assay [16] and in assay [17] was “inactive” in each case.

Regarding `Oc1cccc(O)c1`, the call in [14] and in [18] was inactive. The Potency result in [15], in [16] and in [17] was “inactive” throughout. Further, the activity change, negative = inhibition in assay [3] was 4.72% (inactive). The max response in [3] (setting [19]) is 10.3%; in assay [3] (setting [20]), 16.6%.

As for `CSc1ccc2c(c1)C(N1CCN(C)CC1)Cc1ccccc1S2` (stereo not given), the Potency entry in assay [13], in assay [4] and in [12] was “inactive” each time. For the same compound, the Potency was 6.31 µM (active) in [5]; 11.2 µM (active) in [6]; 8.91 µM (active) in assay [7]; 12.6 µM (active) in assay [8]; 4.47 µM (active) in [9]; 10 µM (active) in assay [10].

In the case of `NC(=O)N/N=C/c1ccc([N+](=O)[O-])o1`, the Potency result in assay [15] and in assay [16] was “inactive” in each case. For the same compound, in assay [3], the activity change, negative = inhibition was -28.3% (inactive). The figures for the max response in assay [3] (setting [19]) and in assay [3] (setting [20]) were -6.33% and -28%, respectively.

On to `CC(C)C(=O)c1c(C(C)C)nn2ccccc12`, for which the call in assay [1], in [2] and in assay [11] was inactive. Moreover, the Potency result in assay [13], in assay [4], in assay [6], in assay [8] and in assay [12] was “inactive” throughout.

The record behind these values is PubChem BioAssay (NCATS).
